Rows were chosen to be rich in hits. Some 19% of all compounds tested hit in one or more screens of this group.
HT1080NT lethal: qHTS for induction of synthetic lethality in tumor cells producing 2HG: qHTS for the HT-1080-NT fibrosarcoma cell line | HT-1080-NT fibrosarcoma viability, CellTiter-Glo ATP luminescence, 48 h | Potency, µM (doses to about 46.1 µM), for inactives: at the highest dose activity, negative = less viability, most hits filed as cytotoxic | 1.6% of 360,000 active | AID 686970, 2013;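 further: NT is the 2HG producing partner of a matched IDH1 knockdown line; 0% = DMSO-treated cells and -100% = media-only wells without cells; nearly all actives have a fitted effect of over 55% in size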
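750 cells/well, RPMI + 5% FBS; 2 h settle, compound pin-transfer, 48 h at 37 degrees C. CellTiter-Glo 10 min RT, luminescence. Normalized to DMSO and media-only wells.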
TDP1 cell noCPT: qHTS for Inhibitors of human tyrosyl-DNA phosphodiesterase 1 (TDP1): qHTS in cells in absence of CPT. Potency, µM (titrated, usually from 46.2 µM), without a hit: at the top dose activity change, negative = growth inhibition, hits mostly inhibitors. AID 686978, 2013. DT40 Tdp1-/- hTDP1 cells, no CPT, ATP luminescence, 48 h. 15% of 420,000 active; further: nearly all actives have a fitted effect of over 55% in size
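A cellular qHTS used chicken DT40 cells lacking endogenous Tdp1 but carrying stably transfected human TDP1. Compounds were applied without camptothecin, and cell growth kinetics were judged by ATP-dependent luminescence after ≥48 hr.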
HT1080 IDH1KD tx: qHTS for induction of synthetic lethality in tumor cells producing 2HG: qHTS for the HT-1080-IDH1KD cell line; HT-1080 IDH1 knockdown viability, ATP luminescence, 48 h; Potency, µM (series often up to 46.1 µM), without a hit: at the top dose activity, negative = toxicity, usual class: cytotoxic; 2% of 360,000 active; AID 686971, 2013;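 further: 0% = DMSO wells and -100% = cell-free medium wells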
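Luminescent ATP read-out (CellTiter-Glo, 10 min at room temperature) after 48 h compound exposure at 37 °C gave viability of IDH1-knockdown HT-1080 cells. Activity was normalised to DMSO and cell-free wells, then fitted as concentration-response curves.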
KB-V1 cytotox: qHTS assay for MDR1-selective chemotherapeutics: Primary screen using the drug-selected MDR subline cells KB-V1; KB-V1 MDR cells viability, CellTiter-Glo, 72 h; Potency, µM (series often up to 46.1 µM), most hits filed as cytotoxic; 3.4% of 400,000 active; AID 1347076, 2019; further: nearly all actives have a fitted effect of over 60% in size
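Drug-selected KB-V1 cells, grown in DMEM lacking phenol red with 10% FBS, receive compound titrations; after three days at 37 degrees C, surviving cell ATP is quantified by CellTiter-Glo luminescence and responses normalized and curve-fitted.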
DT40 TDP1 CPT: qHTS for Inhibitors of human tyrosyl-DNA phosphodiesterase 1 (TDP1): qHTS in cells in presence of CPT. AID 686979, 2013. Potency, µM (doses to about 46.2 µM), for the others: top-dose activity change, negative = growth inhibition, usual class: inhibitors. chicken DT40 Tdp1-/-;hTDP1 cells + 20 nM CPT, ATP luminescence, 48 h. 12% of 420,000 active; further: nearly all actives have a fitted effect of over 55% in size
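Chicken DT40 Tdp1-/- cells complemented with human TDP1, 400 cells/well, exposed to compounds plus 20 nM camptothecin for at least 48 h at 37 C; viability read as ATP content by CellTiter-Glo luminescence.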
KB-3-1 cytotox: qHTS assay for MDR1-selective chemotherapeutics: Primary screen using the parental adenocarcinoma cell KB-3-1. KB-3-1 viability, CellTiter-Glo ATP luminescence, 72 h. Potency, µM (highest dose often 46.1 µM), actives largely listed as cytotoxic. 1.4% of 400,000 active; further: nearly all actives have a fitted effect of over 60% in size
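Viability of parental KB-3-1 cells, measured by CellTiter-Glo luminescence, followed a 72 h incubation at 37 °C with pinned compounds in phenol-red-free DMEM containing 10% FBS.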
Active calls of the source: *; i = inactive; ? = inconclusive; . = not tested or not shown; [ ] = remark or other dose. The call rests on the fitted dose curve; in most records, active means well fitted curve in the direction sought with a large enough effect; inconclusive means small, poorly fitted or top-dose-only effect, or another doubt; inactive means no such curve, though single readings can be large; an effect the other way counts as inactive or inconclusive. Unless noted, on the % scale 0 is the no-effect control and ±100 the full control effect; potency means the concentration at half of the fitted maximal effect.

SMILES | HT1080NT lethal | TDP1 cell noCPT | HT1080 IDH1KD tx | KB-V1 cytotox | DT40 TDP1 CPT | KB-3-1 cytotox
COC(=O)CC1(c2ccc(OC)cc2)C(=O)c2ccccc2C1=O | ? | ? | ? | ? | 2% | i
COC(=O)C1=CN(c2ccc(N3CCOCC3)cc2)C(N)=C(C#N)C1c1ccccc1 (centres undefined) | -14% | 18µM* | -10% | i | ? | ?
COc1ccc(CC2(CO)CCN(Cc3cnn(-c4ccccc4)c3)CC2)cc1 | ? | ? | ? | i | ? | i
Cn1cnc(S(=O)(=O)N2CCC(C(=O)Nc3ccc(Cl)c(C(F)(F)F)c3)CC2)c1 | . | 13µM* | . | . | 16µM* | .
C/C(=N/NC(=O)c1ccccn1)c1ccco1 | ? | ? | ? | 21µM* | ? | ?
Cn1c(SCc2ccccc2Cl)nc(=O)c2c1NC(=O)CC2c1cc(F)ccc1F (centres undefined) | . | ? | . | i | ? | i
COc1ccc(CCN2C(=O)COc3ccccc3C2C(=O)Nc2ccc3c(c2)OCCO3)cc1OC (centres undefined) | 14% | 21µM* | 10% | i | ? | i
O=C(CCCCn1c(=O)c2ccccc2n(Cc2ccc(Cl)cc2)c1=O)NCc1ccco1 | ? | 16µM* | -17%[9.24 µM] | 4.6µM* | ? | 15µM*
COC(=O)c1ccccc1NC(=S)N(Cc1ccc2c(c1)OCO2)Cc1cc2cc(OC)ccc2[nH]c1=O | 1% | 16µM* | -3% | 18µM* | 9.2µM* | i
CCOc1ccc(-c2cc(C(=O)Nc3ccc(F)cc3)[nH]n2)c(C)c1 | ? | -5% | 21% | i | -11% | i
O=C(O)CCC(=O)NNC(=O)COc1ccc2ccccc2c1Br | 2% | 5% | -15% | i | 0% | i
COc1ccccc1N1CCN(C(=O)CCn2cnc3onc(-c4ccc(F)cc4)c3c2=O)CC1 | . | 21µM* | . | i | ? | i
O=C(Nc1ccc(Cl)c(S(=O)(=O)N2CCOCC2)c1)c1cc(-c2ccccn2)nc2ccccc12 | ? | 23µM* | -4% | i | ? | i
COc1ccc(S(=O)(=O)NC(=O)C2(C)CCN2C(=O)Cc2cccc3ccccc23)cc1 (centres undefined) | 11% | -5% | 16% | i | 4% | i
CCOC(=O)c1c(-c2ccc(C)cc2)csc1NC(=O)c1nc(SC(C)C)ncc1Cl | . | 4% | . | i | 0% | i
COc1ccc(S(=O)(=O)Nc2cccc3c2O[C@H](CN(C)Cc2ccccc2)[C@@H](C)CN([C@H](C)CO)C3=O)cc1 | -3% | ? | 1% | i | ? | i
COc1ccc(Cn2c(CO)cnc2SCc2cccc(C)c2)cc1 | . | 26µM* | . | i | ? | i
COc1cccc(CC(=O)Nc2nc(-c3cccnc3)cs2)c1 | 12% | ? | -1% | ? | -3% | i

Compound activity as filed in PubChem.
